Data taken from ChEMBL document CHEMBL1961873, “Compounds: GSK PKIS; Assays: Nanosyn kinase panel” (2012).

Legend:
[1] = target: Ribosomal protein S6 kinase alpha-6 (Homo sapiens) (UniProt Q9UK32); details: at 1 µM;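 further: each value is a mean inhibition of RSK4 from a GSK PKIS panel screen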
[2] = target: T1, Serine/threonine-protein kinase Sgk1 (Homo sapiens) (UniProt O00141); details: at 0.1 µM
T1 sequence (whole entry): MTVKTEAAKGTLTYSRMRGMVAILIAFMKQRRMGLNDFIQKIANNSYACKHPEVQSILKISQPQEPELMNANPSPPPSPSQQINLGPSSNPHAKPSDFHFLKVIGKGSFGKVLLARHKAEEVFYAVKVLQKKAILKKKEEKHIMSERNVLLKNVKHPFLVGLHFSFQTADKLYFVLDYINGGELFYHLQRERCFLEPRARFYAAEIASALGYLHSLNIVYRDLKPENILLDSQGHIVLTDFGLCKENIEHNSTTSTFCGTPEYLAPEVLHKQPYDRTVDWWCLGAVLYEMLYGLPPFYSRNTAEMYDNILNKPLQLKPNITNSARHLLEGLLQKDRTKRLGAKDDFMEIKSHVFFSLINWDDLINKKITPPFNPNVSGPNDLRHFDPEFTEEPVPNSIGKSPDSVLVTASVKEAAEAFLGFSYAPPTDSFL

[3] = target: T1, Serine/threonine-protein kinase Sgk1 (Homo sapiens); details: at 1 µM
[4] = target: T2, Serine/threonine-protein kinase Sgk2 (Homo sapiens) (UniProt Q9HBY8); details: at 0.1 µM
T2 sequence (whole entry): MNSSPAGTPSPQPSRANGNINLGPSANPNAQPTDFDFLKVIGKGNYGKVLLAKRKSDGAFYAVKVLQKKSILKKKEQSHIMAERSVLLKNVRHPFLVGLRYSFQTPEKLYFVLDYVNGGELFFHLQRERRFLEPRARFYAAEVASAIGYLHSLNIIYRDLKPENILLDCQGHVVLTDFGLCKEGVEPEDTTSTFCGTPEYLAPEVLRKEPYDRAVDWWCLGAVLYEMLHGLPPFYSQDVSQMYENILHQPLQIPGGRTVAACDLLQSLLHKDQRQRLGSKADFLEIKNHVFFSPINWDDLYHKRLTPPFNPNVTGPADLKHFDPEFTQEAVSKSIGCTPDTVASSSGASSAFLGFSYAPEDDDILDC

[5] = target: T2, Serine/threonine-protein kinase Sgk2 (Homo sapiens); details: at 1 µM
[6] = target: T3, Serine/threonine-protein kinase Sgk3 (Homo sapiens) (UniProt Q96BR1); details: at 0.1 µM
T3 sequence (whole entry): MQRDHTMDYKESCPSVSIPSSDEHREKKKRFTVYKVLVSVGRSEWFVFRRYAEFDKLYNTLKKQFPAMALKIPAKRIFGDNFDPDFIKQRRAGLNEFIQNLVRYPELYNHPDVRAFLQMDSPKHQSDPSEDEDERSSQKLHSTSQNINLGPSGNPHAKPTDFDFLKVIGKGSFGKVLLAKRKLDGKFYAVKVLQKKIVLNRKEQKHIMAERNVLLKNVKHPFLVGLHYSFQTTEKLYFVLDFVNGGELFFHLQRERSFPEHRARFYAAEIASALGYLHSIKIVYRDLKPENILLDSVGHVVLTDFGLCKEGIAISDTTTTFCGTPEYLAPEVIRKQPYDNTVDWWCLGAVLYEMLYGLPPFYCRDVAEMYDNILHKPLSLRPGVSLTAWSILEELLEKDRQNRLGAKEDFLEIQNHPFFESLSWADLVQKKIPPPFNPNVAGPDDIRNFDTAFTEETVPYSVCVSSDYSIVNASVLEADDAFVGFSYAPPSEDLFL

[7] = target: T3, Serine/threonine-protein kinase Sgk3 (Homo sapiens); details: at 1 µM
[8] = target: 5'-AMP-activated protein kinase catalytic subunit alpha-1 (Homo sapiens) (UniProt Q13131); details: at 0.1 µM
[9] = target: 5'-AMP-activated protein kinase catalytic subunit alpha-1 (Homo sapiens) (UniProt Q13131); details: at 1 µM
[10] = target: 5'-AMP-activated protein kinase catalytic subunit alpha-2 (Homo sapiens) (UniProt P54646); details: at 0.1 µM
[11] = target: 5'-AMP-activated protein kinase catalytic subunit alpha-2 (Homo sapiens) (UniProt P54646); details: at 1 µM
[12] = target: T4, NUAK family SNF1-like kinase 1 (Homo sapiens) (UniProt O60285); details: at 0.1 µM
T4 sequence (whole entry): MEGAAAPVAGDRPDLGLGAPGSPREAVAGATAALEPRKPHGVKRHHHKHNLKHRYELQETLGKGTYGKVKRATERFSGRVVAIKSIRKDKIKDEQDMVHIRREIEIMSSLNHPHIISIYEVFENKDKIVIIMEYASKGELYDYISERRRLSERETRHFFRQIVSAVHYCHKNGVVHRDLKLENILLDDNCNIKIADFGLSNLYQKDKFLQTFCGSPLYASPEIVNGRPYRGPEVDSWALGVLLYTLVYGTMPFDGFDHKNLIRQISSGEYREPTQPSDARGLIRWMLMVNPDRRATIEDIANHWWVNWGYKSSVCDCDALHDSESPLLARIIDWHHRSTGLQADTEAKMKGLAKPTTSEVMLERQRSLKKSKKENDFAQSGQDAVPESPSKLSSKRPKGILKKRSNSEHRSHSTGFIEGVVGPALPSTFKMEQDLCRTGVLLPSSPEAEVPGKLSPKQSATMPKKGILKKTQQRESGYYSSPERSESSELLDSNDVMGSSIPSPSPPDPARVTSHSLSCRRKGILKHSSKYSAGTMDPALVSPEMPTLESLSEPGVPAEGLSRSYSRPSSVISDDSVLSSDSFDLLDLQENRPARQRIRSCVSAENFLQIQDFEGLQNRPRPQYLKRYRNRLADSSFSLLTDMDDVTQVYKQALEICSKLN

[13] = target: T5, Serine/threonine-protein kinase BRSK1 (Homo sapiens) (UniProt Q8TDC3); details: at 0.1 µM
T5 sequence (whole entry): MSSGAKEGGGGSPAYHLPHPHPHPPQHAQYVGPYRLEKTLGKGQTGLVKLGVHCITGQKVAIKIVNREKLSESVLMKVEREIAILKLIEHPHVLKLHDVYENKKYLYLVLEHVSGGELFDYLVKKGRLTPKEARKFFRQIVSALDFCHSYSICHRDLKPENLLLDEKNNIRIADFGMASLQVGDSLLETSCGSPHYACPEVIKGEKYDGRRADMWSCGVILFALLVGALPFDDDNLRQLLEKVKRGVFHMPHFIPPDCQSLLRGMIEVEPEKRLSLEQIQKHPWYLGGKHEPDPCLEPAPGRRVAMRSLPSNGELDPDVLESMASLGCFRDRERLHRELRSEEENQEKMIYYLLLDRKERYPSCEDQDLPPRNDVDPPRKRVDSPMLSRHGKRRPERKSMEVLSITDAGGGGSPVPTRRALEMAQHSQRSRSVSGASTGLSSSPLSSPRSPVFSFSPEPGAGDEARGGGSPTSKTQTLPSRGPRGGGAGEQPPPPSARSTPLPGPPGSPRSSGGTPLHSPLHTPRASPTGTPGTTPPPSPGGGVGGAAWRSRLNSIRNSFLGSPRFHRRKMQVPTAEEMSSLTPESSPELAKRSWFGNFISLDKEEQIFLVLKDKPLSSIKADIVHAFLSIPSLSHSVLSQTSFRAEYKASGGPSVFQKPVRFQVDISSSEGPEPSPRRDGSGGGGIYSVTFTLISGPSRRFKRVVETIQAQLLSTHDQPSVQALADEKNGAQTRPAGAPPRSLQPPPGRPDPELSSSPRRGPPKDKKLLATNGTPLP

[14] = target: T5, Serine/threonine-protein kinase BRSK1 (Homo sapiens); details: at 1 µM
[15] = target: T6, Serine/threonine-protein kinase BRSK2 (Homo sapiens) (UniProt Q8IWQ3); details: at 0.1 µM
T6 sequence (whole entry): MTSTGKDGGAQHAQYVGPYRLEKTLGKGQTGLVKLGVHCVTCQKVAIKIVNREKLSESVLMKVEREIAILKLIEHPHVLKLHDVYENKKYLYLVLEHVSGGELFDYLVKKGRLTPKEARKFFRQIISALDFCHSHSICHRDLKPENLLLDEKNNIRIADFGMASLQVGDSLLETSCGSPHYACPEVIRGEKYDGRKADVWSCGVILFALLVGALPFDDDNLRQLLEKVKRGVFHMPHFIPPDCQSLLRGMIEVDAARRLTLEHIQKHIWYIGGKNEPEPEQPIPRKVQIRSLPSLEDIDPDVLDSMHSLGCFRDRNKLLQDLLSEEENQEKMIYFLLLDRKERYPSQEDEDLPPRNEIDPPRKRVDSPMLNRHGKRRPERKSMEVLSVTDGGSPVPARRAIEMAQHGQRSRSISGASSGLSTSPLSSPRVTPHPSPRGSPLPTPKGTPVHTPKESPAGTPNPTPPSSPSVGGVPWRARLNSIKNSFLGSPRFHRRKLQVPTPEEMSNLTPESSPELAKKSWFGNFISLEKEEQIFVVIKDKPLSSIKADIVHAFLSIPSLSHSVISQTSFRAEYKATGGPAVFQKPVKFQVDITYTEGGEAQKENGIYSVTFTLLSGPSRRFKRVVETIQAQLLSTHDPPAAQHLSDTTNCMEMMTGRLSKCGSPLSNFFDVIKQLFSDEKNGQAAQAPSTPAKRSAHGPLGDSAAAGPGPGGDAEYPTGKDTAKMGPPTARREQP

[16] = target: T6, Serine/threonine-protein kinase BRSK2 (Homo sapiens); details: at 1 µM
[17] = target: Calcium/calmodulin-dependent protein kinase type 1D (Homo sapiens) (UniProt Q8IU85); details: at 0.1 µM
[18] = target: Calcium/calmodulin-dependent protein kinase type 1D (Homo sapiens) (UniProt Q8IU85); details: at 1 µM
[19] = target: Calcium/calmodulin-dependent protein kinase type II subunit alpha (Homo sapiens) (UniProt Q9UQM7); details: at 0.1 µM;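 further: reported values are averages (mean inhibition of CAMK2A)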
[20] = target: T4, NUAK family SNF1-like kinase 1 (Homo sapiens); details: at 1 µM

Calcium/calmodulin-dependent protein kinase type II subunit alpha (Homo sapiens), sequence (Q9UQM7 whole entry): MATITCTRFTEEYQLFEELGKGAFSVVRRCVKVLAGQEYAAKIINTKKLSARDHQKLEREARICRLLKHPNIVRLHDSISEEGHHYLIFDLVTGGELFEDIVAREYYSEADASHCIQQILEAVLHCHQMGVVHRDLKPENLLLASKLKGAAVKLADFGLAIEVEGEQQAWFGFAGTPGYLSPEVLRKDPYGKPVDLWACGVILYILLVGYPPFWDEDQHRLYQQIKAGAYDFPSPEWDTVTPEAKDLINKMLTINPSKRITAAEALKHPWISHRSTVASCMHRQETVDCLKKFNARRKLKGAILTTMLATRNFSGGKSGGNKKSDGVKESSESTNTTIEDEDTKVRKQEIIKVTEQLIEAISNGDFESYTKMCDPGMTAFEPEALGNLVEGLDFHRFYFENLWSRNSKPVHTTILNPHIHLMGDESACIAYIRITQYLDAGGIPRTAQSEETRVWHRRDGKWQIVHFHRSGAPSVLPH
5'-AMP-activated protein kinase catalytic subunit alpha-2 (Homo sapiens), sequence (P54646 whole entry, looked up): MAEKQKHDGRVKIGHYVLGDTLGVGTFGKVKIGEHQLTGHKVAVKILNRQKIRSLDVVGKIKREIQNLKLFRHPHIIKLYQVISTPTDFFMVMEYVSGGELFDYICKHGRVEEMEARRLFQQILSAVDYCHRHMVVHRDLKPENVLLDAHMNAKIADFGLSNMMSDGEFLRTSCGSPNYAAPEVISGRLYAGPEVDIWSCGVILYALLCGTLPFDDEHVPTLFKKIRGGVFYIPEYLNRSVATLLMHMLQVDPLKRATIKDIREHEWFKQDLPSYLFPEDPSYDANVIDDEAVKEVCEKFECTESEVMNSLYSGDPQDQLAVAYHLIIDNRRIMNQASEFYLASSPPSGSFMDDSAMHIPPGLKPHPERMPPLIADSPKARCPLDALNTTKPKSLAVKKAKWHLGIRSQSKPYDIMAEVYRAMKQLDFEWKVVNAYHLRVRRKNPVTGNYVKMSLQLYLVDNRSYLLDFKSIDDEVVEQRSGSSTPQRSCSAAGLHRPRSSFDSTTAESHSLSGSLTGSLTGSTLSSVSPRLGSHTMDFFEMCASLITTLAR
Calcium/calmodulin-dependent protein kinase type 1D (Homo sapiens), sequence (Q8IU85 whole entry, looked up): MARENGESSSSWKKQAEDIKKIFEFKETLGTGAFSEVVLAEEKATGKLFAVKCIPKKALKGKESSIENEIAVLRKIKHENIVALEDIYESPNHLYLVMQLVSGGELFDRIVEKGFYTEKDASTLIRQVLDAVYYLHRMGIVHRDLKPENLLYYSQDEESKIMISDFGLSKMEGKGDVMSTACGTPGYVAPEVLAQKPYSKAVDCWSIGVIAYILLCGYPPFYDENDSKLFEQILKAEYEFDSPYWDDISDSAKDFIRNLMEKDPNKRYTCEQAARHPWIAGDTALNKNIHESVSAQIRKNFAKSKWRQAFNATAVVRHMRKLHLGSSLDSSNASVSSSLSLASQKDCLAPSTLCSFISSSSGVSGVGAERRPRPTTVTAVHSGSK
5'-AMP-activated protein kinase catalytic subunit alpha-1 (Homo sapiens), sequence (Q13131 whole entry, looked up): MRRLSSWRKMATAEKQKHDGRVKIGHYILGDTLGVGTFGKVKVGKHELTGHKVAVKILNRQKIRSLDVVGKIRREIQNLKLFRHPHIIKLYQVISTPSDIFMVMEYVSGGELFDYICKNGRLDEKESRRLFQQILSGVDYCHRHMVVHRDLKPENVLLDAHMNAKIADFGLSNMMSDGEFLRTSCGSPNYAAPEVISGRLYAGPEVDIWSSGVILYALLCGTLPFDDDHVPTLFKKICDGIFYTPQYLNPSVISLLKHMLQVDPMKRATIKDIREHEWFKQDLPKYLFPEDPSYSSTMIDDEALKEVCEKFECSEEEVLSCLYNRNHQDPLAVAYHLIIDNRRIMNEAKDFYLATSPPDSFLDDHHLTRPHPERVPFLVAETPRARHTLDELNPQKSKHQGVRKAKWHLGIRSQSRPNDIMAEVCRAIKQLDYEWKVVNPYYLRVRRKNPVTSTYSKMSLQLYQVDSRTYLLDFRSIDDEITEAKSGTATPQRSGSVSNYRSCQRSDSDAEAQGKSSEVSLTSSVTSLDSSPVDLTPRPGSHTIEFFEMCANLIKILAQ
Ribosomal protein S6 kinase alpha-6 (Homo sapiens), sequence (Q9UK32 whole entry): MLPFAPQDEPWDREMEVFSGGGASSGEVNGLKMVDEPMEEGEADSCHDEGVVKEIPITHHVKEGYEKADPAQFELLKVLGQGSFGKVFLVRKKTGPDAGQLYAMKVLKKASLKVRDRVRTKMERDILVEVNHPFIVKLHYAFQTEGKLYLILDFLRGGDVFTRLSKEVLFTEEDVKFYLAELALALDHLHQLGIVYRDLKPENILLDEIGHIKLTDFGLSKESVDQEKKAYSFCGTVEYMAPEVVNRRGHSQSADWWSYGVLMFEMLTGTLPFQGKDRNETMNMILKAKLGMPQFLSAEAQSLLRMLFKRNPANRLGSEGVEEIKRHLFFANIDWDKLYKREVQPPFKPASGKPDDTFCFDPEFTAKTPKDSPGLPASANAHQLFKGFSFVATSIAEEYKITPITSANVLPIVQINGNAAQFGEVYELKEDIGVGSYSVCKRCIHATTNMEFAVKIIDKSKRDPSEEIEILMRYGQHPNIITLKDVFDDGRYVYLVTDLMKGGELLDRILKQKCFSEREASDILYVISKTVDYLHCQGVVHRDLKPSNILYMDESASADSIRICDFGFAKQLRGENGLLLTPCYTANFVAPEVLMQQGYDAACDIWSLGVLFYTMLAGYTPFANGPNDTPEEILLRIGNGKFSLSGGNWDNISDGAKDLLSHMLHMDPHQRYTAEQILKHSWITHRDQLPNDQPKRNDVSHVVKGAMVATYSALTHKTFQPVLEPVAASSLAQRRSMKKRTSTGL

SMILES | inhibition [1] [%] | inhibition [2] [%] | inhibition [3] [%] | inhibition [4] [%] | inhibition [5] [%] | inhibition [6] [%] | inhibition [7] [%] | inhibition [8] [%] | inhibition [9] [%] | inhibition [10] [%] | inhibition [11] [%] | inhibition [12] [%] | inhibition [13] [%] | inhibition [14] [%] | inhibition [15] [%] | inhibition [16] [%] | inhibition [17] [%] | inhibition [18] [%] | inhibition [19] [%] | inhibition [20] [%]
N#Cc1c(NC(=O)c2cccc3ccccc23)sc2c1CCCC2 | 1.27 | 3.76 | 0.45 | 1.09 | 1.34 | 1.65 | 2.42 | 1.14 | 2.66 | 3.83 | 5.58 | 1.58 | 2.23 | 3.56 | 1.18 | 6.1 | 1.08 | 2.77 | 1.29 | –
CC1=C(C(=O)Nc2ccc3[nH]ncc3c2)C(c2ccc(F)cc2)NC(=O)N1 (stereo not drawn) | 2.82 | 1.11 | 7.18 | -1.1 | 4.13 | 4.02 | 6.8 | 3.82 | 20.4 | 3.59 | 5.96 | 4.1 | 1.49 | 8.31 | 1.99 | 15.5 | 0.49 | -0.14 | -0.47 | 11.3
[O-][S+]1CCN(Cc2ccc(-c3ccc4ncnc(Nc5ccc(OCc6ccccc6)c(F)c5)c4c3)o2)CC1 | 0.29 | 1.32 | 0.95 | 1.18 | -1.29 | 0.74 | 2.23 | 0.77 | -0.08 | 0.83 | – | 1.72 | 3.74 | 5.47 | 4.69 | 5.63 | -0.91 | 1.4 | 1.36 | 2.16
CS(=O)(=O)CCNCc1nc(-c2ccc3ncnc(Nc4ccc(F)c(Cl)c4)c3c2)cs1 | 1.36 | 0.28 | 4.55 | 2.82 | -2.15 | 3.08 | 2.67 | 2.39 | 1.3 | -4.68 | 1.32 | 2.92 | 0.92 | 1.59 | 2.32 | 6.52 | 1.26 | 1.23 | 5.16 | 2
CCN1CCC(CC(=O)Nc2n[nH]c3nc(-c4cccs4)c(Br)cc23)CC1 | 1.64 | -1.12 | -1.95 | -5.07 | -0.81 | -2.7 | -2.06 | -0.96 | 4.08 | 3.33 | 5.99 | -2.53 | 3.39 | 21.7 | 2.29 | 18.5 | -0.45 | 1.72 | -4.08 | 9.14
O=C1NC(=O)C(c2ccccc2Cl)=C1Nc1cccc(O)c1 | 7.12 | 1.25 | 2.8 | 0.71 | 1.41 | 4.44 | 0.72 | 1.85 | 5.89 | -0.21 | 4.22 | 0.82 | 1.18 | 6.4 | 1.63 | 8.81 | 1.44 | 4.28 | 3.22 | 12.4
